# Source: PubChem BioAssay (Sanford-Burnham Center for Chemical Genomics)
# TIM10 inh: growth inhibitors of TIM10 yeast strain. hit rate 1.4% among 330,000. inhibition, % at 10 µM. S. cerevisiae TIM10 strain growth, BacTiter-Glo luminescence, 24 h;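 active means inhibition of 40% or more at the single tested concentration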;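 further: wild-type TIM10 isogenic control strain grown at permissive 25 °C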
# NALP1 yeast inh: NALP1 inhibition | hit rate 0.61% among 280,000 | AID 2071 | inhibition, % at 10 µM | S. cerevisiae NALP1/ASC/caspase-1 growth, X-gal OD620, 72 h; in the data active means inhibition mostly above about 24%, no sharp cut-off; inactive means mostly below about 32%
# NLRP3 yeast inh: inhibitors of NALP3 inflammasome in yeast; Yeast reconstituted NLRP3/ASC/caspase-1, beta-gal luminescence, 24 h; hit rate 0.39% among 330,000; inhibition, % at 10 µM;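 active means inhibition of 50% or more; inactive means inhibition below 50%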;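 further: plate controls were induced DMSO wells for no effect and uninduced yeast grown without galactose for full effect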
# tim10-1 inh: inhibits growth of tim10-1 mutant yeast; hit rate 2.2% among 330,000; S. cerevisiae tim10-1 ts strain growth, BacTiter-Glo, 24 h; inhibition, % at 20 µM; AID 463190;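 active means inhibition of at least 40%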;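 further: mutant grown at 25 °C; 0% = DMSO wells with yeast and 100% = wells holding no yeast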
# tim23-1 inh: growth inhibitors of tim23-1 mutant yeast | S. cerevisiae tim23-1 growth, BacTiter-Glo luminescence, 24 h | inhibition, % at 20 µM | hit rate 1.3% among 330,000;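 active means growth inhibition of the mutant yeast at or above 50%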;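 further: temperature-sensitive mutant grown at 25 °C; plate controls were DMSO-treated mutant yeast for no effect and medium wells lacking yeast for full effect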
# NALP3 confirm: confirmation of NALP3 inhibitors in yeast; shares compounds with NLRP3 yeast inh; yeast expressing human NALP3, luminescence; inhibition, % at 10 µM; hit rate 81% among 1,300; in the data active means inhibition above about 48%
# Casp1 ASC ctr: caspase-1-ASC yeast counter-screen hit; shares compounds with NLRP3 yeast inh; yeast expressing Caspase-1-ASC, luminescence counter screen; inhibition, % at 10 µM; hit rate 66% among 1,000; AID 488784
# NALP3 yeast rt: yeast NALP3 inhibition, confirmed on retest | shares compounds with NLRP3 yeast inh | yeast expressing human NALP3, luminescence read-out | hit rate 53% among 1,000 | inhibition, % at 10 µM
# The depositor's hits bear a star; / = not tested or not shown. Shown are actives, neighbours in structure and some others; about 4% of the full set was active somewhere. Unless noted, no stated cut-off is given here; in the data, active means inhibition above about 50%; inactive means the rest.
SMILES,TIM10 inh,NALP1 yeast inh,NLRP3 yeast inh,tim10-1 inh,tim23-1 inh,NALP3 confirm,Casp1 ASC ctr,NALP3 yeast rt
Cc1ccc(NC(=O)Cc2ccsc2)cc1Cl,-4,-56,54*,0,15,68*,43,38
COc1ccc(C(=O)c2no[n+]([O-])c2C(=O)c2ccc(OC)cc2)cc1,4,21,70*,7,32,80*,81*,62*
CC1=C(C(=O)OCc2ccccc2)C(c2ccccc2OS(=O)(=O)c2ccccc2[N+](=O)[O-])NC(=O)N1CCCC(=O)O (centres undefined),0,/,-6,9,12,/,/,/
COc1cc(C2C(=O)c3ccccc3C2=O)ccc1O,16,19,66*,32,40,68*,66*,46
CN(C(=O)CSc1nnc(-c2ccccc2F)n1N)C1CCCCC1,-39,/,26,-1,0,/,/,/
Cc1nn(-c2ccc(Cl)c(Cl)c2)c(=O)c2ccccc12,9,17,0,14,5,/,/,/
CC(Oc1ccccc1)C(=O)Nc1cc(Cl)ccc1-n1cncn1 (centres undefined),-6,/,57*,11,14,59*,52*,46
c1ccc(CSc2nnc(-c3cccs3)n2Cc2ccco2)cc1,23,-10,-103,40,34,-2,/,/
C/C(=N\OC(=O)Nc1ccccc1)c1cnn(-c2cc(C(F)(F)F)cc(C)n2)c1C,1,-2,10,-10,-6,/,/,/
CCOc1ccccc1NC(=O)C(OC(=O)c1ccc(CC)cc1)c1ccccc1 (centres undefined),29,26,7,19,20,/,/,/
CN(C)c1ccc(C(=O)/C=C/c2ccccc2)cc1,16,-2,53*,21,5,72*,43,40
CCOC(=O)Cc1csc(NC(=O)c2cc(C)c(C)s2)n1,-34,/,65*,-26,12,60*,79*,63*
O=C(O)CC1(CC(=O)N2CCOCC2)CCCC1,1,0,23,-4,10,/,/,/
CC1CCc2c(C(=O)NCCN3CCOCC3)csc2C1 (centres undefined),-14,-20,20,-3,10,/,/,/
Nc1nnc(-c2cccc(F)c2)s1,1,6,14,-8,-4,/,/,/
Cc1cc(NC(=O)/C=C/c2ccccc2)no1,11,-5,50*,-49,46,68*,39,46
Cc1cccc(OCc2nc(C#N)c(N3CCCC3)o2)c1,11,1,57*,12,24,47,65*,51*
O=C(/C=C/c1cccc([N+](=O)[O-])c1)NCCSCc1cccc(Cl)c1,37,21,71*,38,37,-6,/,/
CC(=O)[C@H]1CCC2C3CC=C4C[C@@H](O)CC[C@]4(C)C3CC[C@@]21C (some centres undefined),7,/,53*,11,17,64*,/,/
C(=C\n1nnc2ccccc21)/c1ccccn1,-5,/,53*,-14,15,71*,37,/
CCOc1ccc(-n2c(SCc3nc(-c4ccc(C)cc4)no3)nnc2-c2ccncc2)cc1,39,14,9,35,25,/,/,/
Clc1ccccc1Cn1nnc2c(Nc3ccccc3)ncnc21,10,-6,62*,10,30,74*,55*,57*
CCOc1ccc(-n2c(-c3ccccc3)c[nH]c2=S)cc1,17,-6,59*,7,-1,58*,22,25
COC(=O)c1sccc1NC(=O)COc1cccc(C)c1,-40,/,54*,0,18,58*,31,30
C/C(=N\OCC(=O)N/N=C/c1ccccc1)c1cccs1,28,10,6,15,32,/,/,/
SMILES,TIM10 inh,NALP1 yeast inh,NLRP3 yeast inh,tim10-1 inh,tim23-1 inh,NALP3 confirm,Casp1 ASC ctr,NALP3 yeast rt
CCCCCCCCNc1ncnc2ccccc12,13,19,82*,-27,20,76*,80*,79*
CCCC(=O)c1ccc(N2CCCC2)c(F)c1,4,-121,55*,15,13,13,/,/
CN(CCOc1ccccc1)CC(=O)Nc1cccc(C#N)c1,9,14,18,-17,7,/,/,/
COc1cc(C2C(C(=O)c3ccc(C)o3)=C(O)C(=O)N2CCN2CCOCC2)ccc1OCCC(C)C (centres undefined),2,4,14,-2,2,/,/,/
CCCCc1c(C)c(C#N)c2[nH]c3ccccc3n2c1=O,10,9,58*,19,15,78*,-1,20
CCCc1ccc(C(=O)NNc2cc(Cl)ccc2Cl)cc1,18,6,57*,3,29,54*,56*,49
COC(=O)/C=C/c1oc2ccccc2c1C,1,-6,-6,10,13,/,/,/
CCc1nc2sc3c(c2c(=S)[nH]1)CC(C)(C)OC3,16,4,19,16,6,/,/,/
COc1ccccc1-c1ccc(SCc2ccc(C)cc2)nn1,-10,-6,54*,3,8,59*,52*,55*
CCCc1nc(SCc2cccnc2)c2c(=O)n(C)c(=O)n(C)c2n1,-19,32,54*,-11,35,66*,57*,47
O=C1c2ccccc2CC1Sc1nnc(-c2ccncc2)o1 (centres undefined),-10,4,1,18,16,/,/,/
O=C(/C=C1\NC2(CCCC2)Cc2ccccc21)C(=O)N/N=C/c1ccccc1O,23,22,17,33,48,/,/,/
CCCC(=O)Nc1c(-c2ccccc2Cl)c(=O)c2ccccc2n1C,-5,12,23,8,4,/,/,/
O=C(Nc1ccccc1)c1cc2ccccc2c(=O)s1,18,23,59*,-12,15,10,/,/
O=C1/C(=C/c2cccnc2)SC(=S)N1c1ccc(O)cc1,-2,2,87*,6,-10,89*,90*,74*
CCOC(=O)c1nnc(-c2ccccc2)nc1NC,-22,-4,14,-4,-27,/,/,/
c1ccc(Cn2cnc3ccccc32)cc1,-10,6,-24,0,-8,/,/,/
CCn1nc(C(=O)NNS(=O)(=O)c2ccc(C)cc2)c2ccccc2c1=O,-12,/,7,3,5,/,/,/
C=C(CC[C@@H](O)C(C)(C)O)[C@H]1CC[C@]2(C)[C@@H]1CCC1[C@@]3(C)CCC(=O)C(C)(C)C3CC[C@]12C (some centres undefined),-9,/,54*,3,17,46,52*,37
Cc1ccc(CNC(=O)[C@]2(C)CCC[C@@]3(C)C4CC[C@@]5(C)C[C@]4(CCC32)CC5=O)cc1 (some centres undefined),-41,/,35,-37,6,/,/,/
Fc1ccc(-c2nnn(Cc3nc4ccccc4s3)n2)cc1,7,37,54*,29,21,65*,46,42
O=C(C[C@H]1C/C=C\CC[C@H](Cc2ccc(F)cc2)C(=O)OC[C@@H](Cc2c[nH]c3ccccc23)NC1=O)NCCO,-2,/,22,2,6,/,/,/
CN(C)c1ncnc2sc(-c3ccccc3)cc12,14,-5,65*,-18,45,75*,44,37
